HT1080-NT tox – kills 2HG-producing HT-1080-NT fibrosarcoma cells; 360,000 tested, 1.6% active; Potency, µM (doses to about 46.1 µM), for the others: top-dose activity, negative = less viability, usual class: cytotoxic; HT-1080-NT fibrosarcoma viability, CellTiter-Glo ATP luminescence, 48 h;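 note: NT is the 2HG producing partner of a matched IDH1 knockdown line; potency is the fitted concentration of half-maximal effect; 0% = DMSO-treated cells and -100% = media-only wells without cells; nearly all actives have a fitted effect of over 55% in size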
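Toxicity toward the 2HG-producing NT line was scored as %Activity, normalised to DMSO and no-cell wells, from CellTiter-Glo luminescence after 48 hours' treatment.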
HT1080 IDH1KD tx – toxicity to HT-1080 IDH1 knockdown cells (counter line) | HT-1080 IDH1 knockdown viability, ATP luminescence, 48 h | Potency, µM (titrated, usually from 46.1 µM), for the others: top-dose activity, negative = toxicity, actives largely listed as cytotoxic | 360,000 tested, 2% active | AID 686971;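 note: potency is the fitted concentration of half-maximal effect; 0% = DMSO wells and -100% = cell-free medium wells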
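Assay cells: HT-1080 with IDH1 knockdown, 750 per well, RPMI/5% FBS. Exposure: 48 h at 37 °C following 2 h pre-incubation. Read: CellTiter-Glo luminescence; fitted concentration-response, curve class assigned.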
ALOX12 inh – blocks human arachidonate 12S-lipoxygenase. P18054. purified 12hLO, xylenol orange hydroperoxide absorbance. Potency, µM (doses to about 108 µM), for inactives: top-dose activity change, negative = inhibition, hits mostly inhibitors. 580,000 tested, 1.1% active. AID 1671190; note: potency is the fitted concentration of half-maximal effect
Target sequence (P18054 whole entry, looked up): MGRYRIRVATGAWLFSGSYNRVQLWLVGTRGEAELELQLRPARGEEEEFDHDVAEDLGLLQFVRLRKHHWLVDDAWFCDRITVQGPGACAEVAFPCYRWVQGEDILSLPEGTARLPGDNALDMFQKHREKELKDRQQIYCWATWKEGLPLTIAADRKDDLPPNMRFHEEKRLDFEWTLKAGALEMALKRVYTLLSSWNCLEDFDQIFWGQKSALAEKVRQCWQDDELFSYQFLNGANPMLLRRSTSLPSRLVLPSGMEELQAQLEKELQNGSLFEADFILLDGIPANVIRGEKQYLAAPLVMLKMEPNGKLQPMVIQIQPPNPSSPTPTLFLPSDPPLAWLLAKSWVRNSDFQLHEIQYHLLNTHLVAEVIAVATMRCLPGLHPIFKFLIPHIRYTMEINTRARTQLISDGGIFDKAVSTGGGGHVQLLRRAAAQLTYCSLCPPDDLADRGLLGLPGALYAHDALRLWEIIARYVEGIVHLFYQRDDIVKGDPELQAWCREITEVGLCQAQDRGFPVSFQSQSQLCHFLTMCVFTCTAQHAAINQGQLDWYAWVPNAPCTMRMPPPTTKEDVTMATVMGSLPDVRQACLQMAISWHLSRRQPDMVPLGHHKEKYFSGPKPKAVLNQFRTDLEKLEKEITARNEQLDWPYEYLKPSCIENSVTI
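Purified human 12hLO at 150 nM in 25 mM Hepes, 0.01% Triton X-100, pH 7.0, preincubated 15 min at room temperature with compound. Reaction started with 40 uM arachidonic acid, 30 min at room temperature. Hydroperoxide measured by Fe-xylenol orange, 573/405 nm absorbance ratio.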
TDP1 cell noCPT – qHTS for Inhibitors of human tyrosyl-DNA phosphodiesterase 1 (TDP1): qHTS in cells in absence of CPT; DT40 Tdp1-/- hTDP1 cells, no CPT, ATP luminescence, 48 h; Potency, µM (doses to about 46.2 µM), without a hit: at the highest dose activity change, negative = growth inhibition, hits mostly inhibitors; 420,000 tested, 15% active; AID 686978, 2013; note: potency is the fitted concentration of half-maximal effect; nearly all actives have a fitted effect of over 55% in size
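No-CPT arm: Tdp1-/-;hTDP1 DT40 cells (400/well) plus compounds, incubated ≥48 hr at 37 °C. Readout CellTiter-Glo luminescence.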
DT40 TDP1 CPT – DT40-hTDP1 cell growth loss with CPT; 420,000 tested, 12% active; chicken DT40 Tdp1-/-;hTDP1 cells + 20 nM CPT, ATP luminescence, 48 h; Potency, µM (titrated, usually from 46.2 µM), inactives show at the top dose activity change, negative = growth inhibition, hits mostly inhibitors; note: potency is the fitted concentration of half-maximal effect; nearly all actives have a fitted effect of over 55% in size
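Chicken DT40 Tdp1-/- cells stably complemented with human TDP1 were seeded at 400 cells/well in medium containing 20 nM camptothecin, exposed to pin-transferred compounds, and grown at 37 °C for at least 48 hr. Viability was read as ATP luminescence.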
IL-1B inflam inh – inhibitors of inflammasome signaling (IL-1 beta secretion); 360,000 tested, 4.7% active; THP-1 LPS/ATP IL-1B secretion, AlphaLISA, 16 h; active compounds read low; activity change, % at 57.5 µM; AID 743279; in the data active = activity change below about -50%; inconclusive = mostly about -30% to -49%
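Secreted IL-1B measured by AlphaLISA bead assay after 16 h compound exposure of THP-1 cells; compounds (final up to 57.5 uM) added 1 h before LPS (250 ng/mL) and ATP (1.25 mM) stimulation; lower signal means less secretion.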
* hit, by the source's call; ? = inconclusive; nt = no result shown; [ ] = dose if it differs, or a comment. Shown is part of a subset that was picked to be rich in hits. Unless noted, calls come from the whole dose curve; as a rule, active = well fitted curve in the direction sought with a large enough effect; inconclusive = small, poorly fitted or top-dose-only effect, or another doubt; inactive = no such curve, though single readings can be large; an effect the other way counts as inactive or inconclusive. Unless noted, % is set by controls: 0 for no effect and ±100 for the full control effect.

SMILES | HT1080-NT tox | HT1080 IDH1KD tx | ALOX12 inh | TDP1 cell noCPT | DT40 TDP1 CPT | IL-1B inflam inh
CC(C)Sc1nc2sc3c(c2c(=O)n1-c1ccccc1)CCCC3 | nt | nt | 0% | 18µM* | ? | nt
NC(=S)Nc1cc(Cl)ccc1Cl | 12% | 8% | ? | 13µM* | 15µM* | -1
CCn1c(=O)c2cc(C(=O)NCCc3ccc(OC)c(OC)c3)sc2c2ccccc21 | nt | nt | -24% | 7.3µM* | 8.2µM* | nt
CN(C)CCCN(C(=O)c1ccc(S(=O)(=O)N(C)Cc2ccccc2)cc1)c1nc2c(F)cccc2s1 | ? | -27% | ? | -7% | ? | -96*
COc1ccc(OC)c(Nc2nc(NCCO)c3ccccc3n2)c1 | -27% | ? | ? | 16µM* | ? | -89*
CCCCOC(=O)c1ccc(NC(=O)c2cc(=O)c3ccc(C)c(C)c3o2)cc1 | nt | nt | 29% | nt | nt | nt
N/C(=N/OC(=O)c1ccccc1Cl)c1ncc([N+](=O)[O-])s1 | 29µM* | 18µM* | ? | 8.2µM* | 3.7µM* | -88*
CC(CC(=O)Nc1ccc2c(c1)c(=O)n(C)n2-c1ccc2ccccc2c1)C(F)(F)F (stereo unspecified) | ? | ? | 0% | 2.6µM* | 5.2µM* | 59
CC(NC(=O)CCc1c[nH]c2ccccc12)c1ccccc1 (stereo unspecified) | 12% | -5% | 0% | 9% | -20% | 24
COC(=O)c1sc(-c2ccc(Cl)cc2)cc1NC(=O)/C=C/C(=O)O | ? | ? | 0% | 6.5µM* | 5.8µM* | -95*
CCCCN(CC)CCCNC(=O)CS(=O)(=O)Cc1nc(-c2ccc(C)cc2)oc1C | nt | nt | -14% | 21µM* | ? | nt
CC1(C)CC(=O)C/C(=N/NC(=O)c2ccc(Cl)cc2)C1 | nt | nt | 7% | nt | nt | nt
O=C1CCC(C(=O)OCC(=O)N2N=C3/C(=C\c4ccccc4)CCCC3C2c2ccccc2)N1 (stereo unspecified) | -8% | -13% | ? | 21µM* | ? | 8
CCc1ccc(NC(=O)c2cc3c(C)nc4ccccc4c3o2)cc1 | -9% | ? | -1% | 16µM* | 18µM* | -139*
Cc1ccc(-c2csc(NC(=O)C3CC(=O)N(Cc4ccco4)C3)n2)cc1 (stereo unspecified) | -13% | -13% | 0% | ? | ? | -65*
CCC[C@H]1CN(C(=O)c2cc(F)ccc2OC)C[C@@H]1N | nt | nt | 35% | nt | nt | nt
CN1/C(=C\C(=O)COC(=O)c2nccnc2N)C(C)(C)c2ccccc21 | -3% | 1% | -2% | ? | ? | 6
Fc1cccc(-n2ncc(-c3nnnn3-c3ccccc3)c2C(F)(F)F)c1 | -1% | 1% | 7% | -23% | -6% | 2
COc1ccc(C(=O)N2CC3(C2)NC(=O)c2ccccc2O3)cc1 | nt | nt | 15%[176 µM] | nt | nt | nt
CSc1nccc(-c2nn(-c3ccc(C)cc3)ccc2=O)n1 | ? | 8.2µM* | 5% | 5.8µM* | 7.3µM* | 146
CCN(CC)CCNC(=O)c1cc2c(=O)[nH]c3ccc(C)cc3c2s1 | nt | nt | -9% | -19% | 6% | nt
COCCc1nc(-c2cnc(C3CC3)nc2)n(-c2ccc(F)cc2F)n1 | nt | nt | 63% | nt | nt | nt
O=C(NCc1ccccc1Cl)c1csc([C@H]2C[C@H](O)[C@@H](CO)O2)n1 | 13% | 0% | 12% | -2% | 5% | -4
COc1ccc(CCn2c(=S)[nH]c(=O)c3cccnc32)cc1OC | ? | ? | nt | 0.1µM* | 0.22µM* | nt
Cc1ccc(C)c(S(=O)(=O)NCCc2ccccc2F)c1 | nt | nt | -30% | nt | nt | nt
SMILES | HT1080-NT tox | HT1080 IDH1KD tx | ALOX12 inh | TDP1 cell noCPT | DT40 TDP1 CPT | IL-1B inflam inh
COc1ccc(OCC(=O)N2CCC(n3nccc3NC(=O)C3CC3)CC2)cc1 | 20% | 9% | 26% | -1% | 11% | -5
COc1ccc(NC(=O)c2cccc(OC(F)F)c2)cc1Cl | 9% | 10% | -42% | -25% | -3% | -19
Cc1ccccc1Cn1c(NC(C)CCO)nc2c1c(=O)n(C)c(=O)n2C (stereo unspecified) | nt | nt | -14% | nt | nt | nt
CCOc1ccc(CCNS(=O)(=O)c2c(C)nc3sccn3c2=O)cc1OCC | nt | nt | -16% | nt | nt | nt
N#C/C(=C\c1ccc(N2CCOCC2)o1)C(=O)NCCc1ccccc1 | -16% | -2% | ? | ? | ? | -51*
Cc1cc(OS(C)(=O)=O)cc2c1C(=O)/C(=C/c1cccnc1)O2 | nt | nt | -20% | nt | nt | nt
O=C(NCc1ccc(Cl)cc1)C(=O)NCC(c1cccnc1)N1CCN(c2ccc(F)cc2)CC1 (stereo unspecified) | -12% | ? | -8% | 8.2µM* | 6.5µM* | -1
CC(C)NC(=S)NC(=O)c1ccc(Cl)cc1Cl | 3% | -18% | ? | ? | ? | 65
COc1ccc(S(=O)(=O)N(C)[C@H]2C[C@H]3c4cc(-c5ccccc5)ccc4CCN3C(=O)[C@H]2[C@H](C)O)cc1 | ? | ? | ? | 21µM* | ? | -29
CC1CCCN(c2c3c(nc4ccccc24)CCCC3)C1 (stereo unspecified) | 10% | 7% | ? | ? | ? | -89*
C=CCc1cc(/C=C(/C#N)c2nc3cc(C)c(C)cc3[nH]2)cc(OC)c1OC | nt | nt | 2% | nt | nt | nt
O=C(NCCCN1CCCC1)c1cc(Sc2ccc(F)cc2)nc2ccccc12 | 21µM* | 26µM* | -15% | -21% | -21% | -52*
CC(=O)c1ccc(Nc2nc(C(C)N)cs2)cc1 (stereo unspecified) | 12% | 7% | 13% | 1% | 4% | -26
Cc1ccc(Cc2c(-c3ccc(C#N)cc3)nc3ccc(Cl)cn23)cc1 | 15% | 4% | ? | ? | -24% | -10
Cc1cc(Br)ccc1Nc1nc(N)nc(N)c1N=O | -7% | -4% | ? | ? | 10µM* | ?
COc1ccc(C2C(C#N)=C(N)N(c3sc4c(c3C#N)CCCC4)C3=C2C(=O)CC(C)(C)C3)cc1OC (stereo unspecified) | -19% | 0% | -19% | ? | 18µM* | -12
O=C(CCc1c[nH]c2ccccc12)N1CCC(N2C(=O)C(O)C23CCCCC3)CC1 (stereo unspecified) | nt | nt | 55% | nt | nt | nt
COc1cc([N+](=O)[O-])ccc1NC(=S)Nc1cc(C(=O)OC(C)C)cc(C(=O)OC(C)C)c1 | -21% | ? | ? | ? | 29µM* | -3
